Screening results: PubChem BioAssay, The Scripps Research Institute Molecular Screening Center
Rows were chosen to be rich in hits. Some 4.8% of all compounds tested hit in one or more screens of this group.
SMARCA2 activ: activators of SMARCA2 function; MG213 cells, MMTV-luciferase reporter, dexamethasone, overnight; activation, % at 9.1 µM; 1% of 370,000 active; AID 652017; in the data active = activation above about 7.8%;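 also: 0% = vehicle wells and 100% = reference activator wells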
hgDAF-12 ag: activates the H. glycines DAF-12 receptor ligand-binding domain. HEK293 GAL4-hgDAF12 UAS-luciferase reporter, agonist luminescence; normalized to butyrate control. activation, % at 6.8 µM. 1.8% of 370,000 active. AID 687014;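 active = activation above a cutoff set at the mean of all screened compounds plus 3 SD, cut at about 10% in these data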;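 also: 0% = DMSO wells and 100% = sodium butyrate wells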
ssDAF12 agonist: S. stercoralis DAF-12 activation, primary screen | AID 652126 | HEK293 ssDAF-12/GRIP1 lit1-tk-luc reporter, luminescence; % of 3 µM dafachronic acid response | 1% of 370,000 active | activation, % at 6.8 µM;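 active = activation above the mean over all tested compounds plus 3 SD, cut at about 0.9% in these data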;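 also: 0% = DMSO-only wells and 100% = 3 µM delta7-dafachronic acid wells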
DAX1 inh-1: NR0B1 (DAX1) inhibition. HEK293 Gal4-DAX1 luciferase reporter, luminescence. inhibition, % at 6.75 µM. 0.99% of 340,000 active. AID 504766;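 active = inhibition above the mean over all tested compounds plus 3 SD, cut at about 4.2% in these data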;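 also: 0% = DAX1-transfected cells with DMSO and 100% = empty-vector control cells with DMSO; inhibition shows as a rise in luminescence from relieved DAX1 repression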
Target sequence (P51843 207-470 limits assumed): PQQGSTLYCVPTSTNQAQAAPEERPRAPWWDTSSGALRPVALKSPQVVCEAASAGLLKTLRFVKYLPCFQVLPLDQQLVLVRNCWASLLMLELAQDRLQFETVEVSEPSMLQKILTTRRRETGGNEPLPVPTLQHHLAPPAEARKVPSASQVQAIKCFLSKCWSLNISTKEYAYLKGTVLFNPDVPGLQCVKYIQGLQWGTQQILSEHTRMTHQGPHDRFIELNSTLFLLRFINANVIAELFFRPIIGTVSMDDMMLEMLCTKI
DAX1 inh-2: inhibitors of DAX1 repression of SF-1 activated StAR promoter | HEK293T StAR-luciferase reporter, SF-1/DAX-1 repression relief | AID 652010 | inhibition, % at 6.8 µM | 1.1% of 370,000 active;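 active = inhibition above the mean over all tested compounds plus 3 SD, cut at about 3.6% in these data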;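 also: 0% = DAX-1 cells with DMSO and 100% = cells lacking DAX-1 with DMSO; higher inhibition means more luminescence from relief of DAX-1 repression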
hcDAF-12 act: activators of H. contortus DAF-12 nuclear receptor | 1.4% of 370,000 active | AID 652067 | HEK293 hcDAF-12 lit1-tk-luc reporter, luminescence; 0% DMSO, 100% Δ7-dafachronic acid | activation, % at 6.8 µM;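 active = activation above the mean of all tested compounds plus 3 SD, cut at about 5.5% in these data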;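 also: 100% = response to 3 µM Δ7-dafachronic acid high control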
SMARCA2 conf: SMARCA2 activation, confirmation screen | activation, % at 9.1 µM | 30% of 3,500 active | shares compounds with SMARCA2 activ | AID 652260 | MG213 cells, MMTV-luciferase with dexamethasone, luminescence, overnight; MG213 cells expressing E1A, Rb sequestered; DMSO wells 0%, reference activator 100%;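 active = activation above its plate's cutoff, the mean activation of tested wells plus 3 SD, cut at about 7.9% in these data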
VP16 Luc act: counter-screen for SMARCA2 activators: GAL4-VP16 luciferase reporter activation; HEK293 GAL4-VP16 pG5luc reporter, luciferase luminescence; scaled: DMSO wells 0%, SAHA wells 100%; AID 686939; shares compounds with SMARCA2 activ; activation, % at 9.1 µM; 41% of 3,500 active;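 active = activation above the solvent-only control well mean plus 3 SD, averaged across control plates, cut at about 5.2% in these data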
Starred values were filed as active, the others as inactive; . = no result given.

SMILES	SMARCA2 activ	hgDAF-12 ag	ssDAF12 agonist	DAX1 inh-1	DAX1 inh-2	hcDAF-12 act	SMARCA2 conf	VP16 Luc act
COc1cccc(C(=O)O/N=C(\N)CS(=O)(=O)c2ccccc2)c1	12*	4	0	2	4	1	2	2
CN(C)/C=C/C(=O)c1ccc2noc(-c3ccc(F)cc3)c2c1	11*	5	-1	4.8*	1	0	-1	0
Cc1ccc(OCC(=O)N2CCCc3ccccc32)cc1	3	2	-1	1	0	0	.	.
COc1ccc(-c2nn(-c3ccccc3)cc2/C=C/C(=O)N2CCN(c3ccccn3)CC2)cc1	-3	-7	-2	-1	-2	-4	.	.
CCc1[nH]nc(C(=O)N2CCCC(C(=O)c3cccc(C(F)(F)F)c3)C2)c1C (centres undefined)	-3	-4	-1	-1	-1	-2	.	.
C[C@H]1CN([C@@H](C)CO)C(=O)CCCn2cc(nn2)CO[C@@H]1CN(C)S(=O)(=O)c1cccc(F)c1	-3	-2	-1	1	1	0	.	.
CC(C)(C)Cc1c(-c2cccc(Cl)c2)nc2ccc(Cl)cn12	0	3	1	.	1	1	.	.
C=CS(=O)(=O)c1sc(Cl)c(N2CCOCC2)c1[N+](=O)[O-]	11*	-4	-2	-1	-1	-1	-8	4
Cc1ccccc1NC(=O)c1ccc([N+](=O)[O-])o1	11*	-5	-1	1	-2	-2	11*	4
COc1ccc(S(=O)(=O)N2CCOCC2)cc1NC(=O)CCCSc1ccccc1	9.3*	0	-1	1	1	1	-2	2
Cc1ccc(CNC(=O)Nc2ccccc2)cc1	8.7*	5	0	0	2	4	5	11*
CCCCC(=O)Nc1cc(C(=O)NCCc2ccccc2)ccc1Cl	8.2*	9	0	1	4.4*	2	7	8.8*
Nc1ccc(Nc2nc(-c3ccncc3)cs2)cc1	13*	-1	-2	0	0	0	11*	13*
CN(Cc1ccccc1)C(=O)c1cccc(NC(=O)Cc2ccc(NC(=O)C3CCCN(C(=O)C4CC4)C3)cc2)c1 (centres undefined)	-3	-2	0	-1	-1	-1	.	.
N#C/C(=C\c1cccnc1)c1nc2c(s1)CCCC2	8.5*	10	0	2	3	1	7	16*
COc1ccc(NC(=O)/C=C/c2cccc(F)c2)cn1	12*	13*	-1	2	3	2	3	10*
Cn1c(CSCc2ccccc2)nnc1SCC(=O)Nc1nccs1	-2	-3	-1	-1	-1	-1	.	.
CC(C)Oc1ccc(C(=O)OCC(=O)NCCNC(=O)COC(=O)c2ccc(OC(C)C)cc2)cc1	0	1	-1	0	0	0	.	.
Cc1ccc2[nH]c(=O)c3cc(C(=O)N(C)Cc4ccco4)sc3c2c1	8.4*	0	-1	0	0	-2	13*	-1
COc1cc(OC)c(C(=O)NCC(c2cccs2)N(C)C)cc1OC (centres undefined)	.	.	.	0	.	.	.	.
COc1ccc(-c2nc(-c3ccncc3)no2)cc1OC	12*	9	0	2	1	3	6	8.8*
CC(=O)c1cccc(Nc2nc(-c3cccnc3)cs2)c1	2	8	0	1	1	0	.	.
Cc1cc(C)c(S(=O)(=O)N2CCN(C3CC(=O)N(c4ccccc4Cl)C3=O)CC2)c(C)c1 (centres undefined)	-3	6	-1	0	-1	-1	.	.
O=C(Nc1ccccc1Cl)c1ccc([N+](=O)[O-])o1	9.0*	-5	-2	-1	-2	-2	18*	3
CN(C)c1ccc(-c2ccc3c(=O)c4ccccc4n(C)c3c2)cn1	8.5*	10	0	0	1	2	9.8*	11*
SMILES	SMARCA2 activ	hgDAF-12 ag	ssDAF12 agonist	DAX1 inh-1	DAX1 inh-2	hcDAF-12 act	SMARCA2 conf	VP16 Luc act
N=c1n(CCN2CCCC2)c2ccccc2n1CC(O)c1ccc(Cl)c(Cl)c1 (centres undefined)	14*	-2	-1	2	1	1	-10	2
Cc1cccc(Nc2n[nH]c(=S)s2)c1C	-2	0	-1	0	0	2	.	.
COc1ccccc1-c1cn(CC[C@@H]2CC[C@H](NC(=O)C3CCC3)[C@@H](CO)O2)nn1	-4	0	-1	.	-1	1	.	.
O=C(c1cnn2cccnc12)N1CCN(c2ccccc2)CC1	13*	6	-1	1	3	4	2	2
c1ccc(CN2CCC(Nc3nc(-c4cccnc4)nc4ccccc34)CC2)cc1	8.5*	1	-1	0	0	0	19*	2
O=C(N/N=C/C1CC2CCC1C2)c1ccc2c(c1)OCO2 (centres undefined)	8.2*	9	-1	2	1	0	-1	-1
CC(=O)N1CCc2c(sc(NC(=O)C3CC3)c2-c2nc3ccccc3s2)C1	1	1	-1	1	-3	-1	.	.
Cn1c(C(C#N)C(=O)Cc2cccc3ccccc23)nc2ccccc21 (centres undefined)	-2	1	-1	0	1	0	.	.
c1ccc(CSCc2cn3ccccc3n2)cc1	8.8*	13*	0	2	1	3	7	7.5*
CCOC(=O)C(=NO)C1=CSC2=NNC(C)(C)N12	9.2*	1	-2	3	-1	0	-1	1
O=C(CSc1nnnn1C1CCCC1)c1ccc2c(c1)OCCO2	8.3*	9	-1	3	2	2	4	5.4*
COc1ccc(-c2cnc3c(NC=O)cc(-c4ccc(C(=O)N5CCOCC5)cc4)cn23)cc1OC	12*	1	-1	.	0	-2	6	2
Cc1nc2c(sc3nc(N4CCOCC4)c4c(c32)CC(C)(C)OC4)c(-c2ccc(Cl)cc2)c1C(=O)O	8.4*	0	-1	-1	0	-1	-5	0
COc1ccc(CC(=O)OCC(=O)Nc2cccc(C(C)=O)c2)cc1OC	4	-2	-1	0	2	2	.	.
Cc1c(NC(=O)C(C)OC(=O)c2cccnc2)c(=O)n(-c2ccccc2)n1C (centres undefined)	8.3*	-1	-1	0	0	-3	-2	0
O=C(C[C@H]1C/C=C\CC[C@H](Cc2ccc(F)cc2)C(=O)O[C@H](c2ccccc2)CNC1=O)N[C@H](CO)Cc1ccccc1	-1	0	-1	-1	-1	-1	.	.
Cc1ccccc1CN1CCCCC(NC(=O)c2ccccc2F)C1=O (centres undefined)	-2	-1	0	.	-2	-2	.	.
Cc1ccccc1Cn1cc(CN2[C@@H](CC(C)C)COc3cccc(F)c3S2(=O)=O)nn1	1	1	-2	.	-1	-2	.	.
